Assay results taken from PubChem BioAssay AID1159580 (chemical genetic matrix, 2015).
Where “and” joins values, the source holds several entries; their conditions need not be identical. Equal values may be shown once. Out of some 5,500 compounds screened, about 2,000 (36%) were called active. Inconclusive results (about 18%) are left out. Rule as the data show it: active = normalized growth mostly below about 0.91 (no sharp cut-off); inconclusive = no clear call, values can overlap the other calls; inactive = mostly above about 0.92. The list shows a part of the results.

Experiment: chemical genetic growth profiling, strain panel (AID 1159580);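 also: tested at 20 µM; growth read once vehicle control cultures reached saturation at 30 °C; 1 = growth at the plate median or of vehicle wells; lower values mean less growth of the strain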
Conditions: S. cerevisiae deletion strains, growth OD

Measured: normalized growth

O=C(O)CCCCCCCC(=O)O
inactive: locus YAL013W, strain DEP1, hits give low values 0.991 | locus YAL021C, strain ccr4, hits give low values 1.02 | locus YAL026C, strain drs2, hits give low values 1.04 | locus YAL030W, strain snc1, hits give low values 1.02 | locus YAL040C, strain CLN3, hits give low values 1.01 | locus YBL061C, strain skt5, hits give low values 1.01 | locus YBR009C, strain hhf1, hits give low values 1.01 | locus YBR021W, strain FUR4, hits give low values 0.999 | locus YBR023C, strain chs3, hits give low values 1.01 | locus YBR171W, strain sec66, hits give low values 1.03 | locus YBR229C, strain ROT2, hits give low values 0.956 | locus YBR231C, strain swc5, hits give low values 1.01 | locus YBR279W, strain paf1, hits give low values 0.991 | locus YCL011C, strain gbp2, hits give low values 1.02 | locus YCL016C, strain dcc1, hits give low values 1.03 | locus YCL029C, strain bik1, hits give low values 0.969 | locus YCL069W, strain vba3, hits give low values 1.02 | locus YCR088W, strain abp1, hits give low values 1.02 | locus YDL005C, strain med2, hits give low values 0.986 | locus YDL035C, strain GPR1, hits give low values 0.994 | locus YDL040C, strain nat1, hits give low values 0.999 | locus YDL074C, strain BRE1, hits give low values 0.982 | locus YDL101C, strain DUN1, hits give low values 0.981 | locus YDL134C, strain PPH21, hits give low values 0.96 | locus YDL185W, strain tfp1, hits give low values 0.982 | locus YDL192W, strain arf1, hits give low values 0.984 | locus YDR001C, strain nth1, hits give low values 1.03 | locus YDR069C, strain doa4, hits give low values 1 | locus YDR101C, strain arx1, hits give low values 0.991 | locus YDR137W, strain rgp1, hits give low values 0.99 | locus YDR150W, strain NUM1, hits give low values 0.974 | locus YDR159W, strain sac3, hits give low values 0.997 | locus YDR162C, strain NBP2, hits give low values 0.994 | locus YDR195W, strain ref2 0.997 | locus YDR297W, strain sur2, hits give low values 0.996 | locus YDR318W, strain mcm21, hits give low values 0.981 | locus YDR334W, strain swr1, hits give low values 1 | locus YDR335W, strain msn5, hits give low values 1 | locus YDR363W, strain ESC2, hits give low values 0.994 | locus YDR388W, hits give low values 0.98 | locus YDR392W, strain spt3, hits give low values 1.04 | locus YDR502C, strain sam2, hits give low values 0.986 | locus YEL003W, strain gim4, hits give low values 1.02 | locus YEL037C, strain rad23, hits give low values 1 | locus YEL061C, strain CIN8 (second series), hits give low values 1.03 | locus YEL061C, strain CIN8, hits give low values 0.989 | locus YER002W, strain NOP16, hits give low values 1.01 | locus YER015W, strain faa2, hits give low values 1 | locus YER016W, strain bim1, hits give low values 1.02 | locus YER110C, hits give low values 0.971 | locus YER111C, strain swi4, hits give low values 1.01 | locus YER155C, strain BEM2 (second series), hits give low values 1.07 | locus YER155C, strain BEM2, hits give low values 1 | locus YER167W, strain BCK2, hits give low values 1.02 | locus YFR010W, strain ubp6, hits give low values 1.01 | locus YGL078C, strain dbp3, hits give low values 0.983 | locus YGL086W, strain mad1, hits give low values 1 | locus YGL167C, strain pmr1, hits give low values 1.02 | locus YGL173C, strain kem1, hits give low values 1.02 | locus YGL227W, strain vid30, hits give low values 1.02 | locus YGL240W, strain doc1, hits give low values 1.01 | locus YGL248W, strain PDE1, hits give low values 0.992 | locus YGL253W, strain hxk2, hits give low values 1.02 | locus YGR078C, strain PAC10, hits give low values 0.99 and 1.01 | locus YGR135W, strain pre9, hits give low values 0.988 | locus YGR229C, strain SMI1, hits give low values 1 and 0.991 | locus YGR252W, strain gcn5, hits give low values 0.961 | locus YHR013C, strain ard1, hits give low values 1.04 | locus YHR027C, strain rpn1, hits give low values 1 | locus YHR030C, strain SLT2, hits give low values 0.993 and 0.979 | locus YHR079C, strain IRE1 (second series), hits give low values 0.988 | locus YHR079C, strain IRE1, hits give low values 0.982 | locus YHR094C, strain hxt1, hits give low values 0.995 | locus YHR129C, strain ARP1, hits give low values 0.96 | locus YHR142W, strain chs7, hits give low values 1.05 | locus YHR200W, strain rpn10, hits give low values 0.991 | locus YIL066C, strain RNR3, hits give low values 0.976 | locus YIL073C, strain SPO22, hits give low values 0.952 | locus YIL125W, strain kgd1, hits give low values 0.999 | locus YIR030C, strain dcg1, hits give low values 0.986 | locus YJL092W, strain hpr5, hits give low values 1.03 | locus YJL095W, strain BCK1 (second series), hits give low values 1.01 | locus YJL095W, strain BCK1, hits give low values 1.03 and 0.992 | locus YJL115W, strain asf1, hits give low values 1.01 | locus YJL129C, strain trk1, hits give low values 1.01 | locus YJL134W, strain LCB3, hits give low values 0.991 | locus YJL154C, strain vps35, hits give low values 1.03 | locus YJL164C, strain tpk1, hits give low values 1.03 | locus YJL166W, strain qcr8, hits give low values 1.02 | locus YJL168C, strain set2, hits give low values 0.99 | locus YJL187C, strain SWE1 (second series), hits give low values 0.976 | locus YJR043C, strain POL32, hits give low values 0.994 | locus YJR066W, strain TOR1, hits give low values 0.965 | locus YJR075W, strain HOC1, hits give low values 0.985 and 0.983
